These results are taken from PubChem BioAssay (Tox21).

Assay [1] is described as follows: A CellTox Green Cytotoxicity Assay to monitor cytotoxicity in HepG2 cells - 8 hour (AID 1224890). Also: nearly all actives have a fitted effect of over 45% in size. In a few lines: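 Real-time, homogeneous cytotoxicity readout: dead-cell DNA staining by CellTox Green in HepG2 monolayers, fluorescence measured at timed intervals up to 40 h of continuous compound exposure.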
Assay [2] can be described thus: qHTS assay to identify small molecule antagonists of the estrogen receptor alpha (ER-alpha) signaling pathway using the BG1 cell line in the presence of 0.1 nM 17-beta-estradiol - cell viability counter screen (AID 1259241). Also: nearly all actives have a fitted effect of over 40% in size. Also: potency is read from the fitted curve at half-maximal effect. In a few lines:
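VM7Luc4E2, 4,000 cells/well, phenol red-free medium + 10% charcoal-stripped FBS; 24 hr plating; cpd + 0.1 nM E2 final, 22 hr 37C/5% CO2; CellTiter-Fluor 30 min, fluorescence.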
In general terms: qHTS replaces the single test concentration by a dilution series.

Assay [3] in a line: qHTS assay to identify small molecule antagonists of the androgen receptor (AR) signaling pathway using the MDA cell line in the presence of 0.5 nM R1881 - cell viability counter screen (AID 1259242). Also: nearly all actives have a fitted effect of over 45% in size. Also: potency is read from the fitted curve at half-maximal effect. In a few lines: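 Cytotoxicity toward MDA-kb2 cells is measured by CellTiter-Fluor live-cell protease fluorescence after 16 hr compound exposure at 37C in the presence of 0.5 nM R1881 stimulator.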

Assay [4] addresses Estrogen receptor (Homo sapiens) (UniProt P03372). Kind of assay: qHTS assay to identify small molecule antagonists of the estrogen receptor alpha (ER-alpha) signaling pathway using the BG1 cell line in the presence of 0.1 nM 17-beta-estradiol (AID 1259244). Also: nearly all actives have a fitted effect of over 50% in size. Also: potency is read from the fitted curve at half-maximal effect. In a few lines: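 After 5 days in hormone-depleted medium (charcoal-stripped serum, no phenol red), VM7Luc4E2 cells were seeded, incubated 24 h, then co-treated with compound and 0.1 nM (final) estradiol for 22 h before luminescence detection.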

A short description of assay [5]: qHTS assay to identify small molecule phospholipidosis (PLD) inducers (AID 1259344; active = well fitted curve in the direction sought with a large enough effect; an effect the other way counts as inactive or inconclusive). In a few lines:
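HepG2 cells, 900/well, treated with compound plus LipidTOX Red for 24 h at 37 C; amiodarone positive and DMSO negative controls. Fixed with paraformaldehyde/Hoechst, then high-content imaging scored LipidTOX pit count and integrated intensity per well and per cell.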

A short description of assay [6]: qHTS assay to identify small molecule HDAC inhibitors (AID 1259364). Also: nearly all actives have a fitted effect of over 45% in size. Also: potency is read from the fitted curve at half-maximal effect. In a few lines:
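Homogeneous cell-based luminescent assay of endogenous class I/II HDAC activity; HCT-116 cells, 2 h compound exposure, 30 min HDAC-Glo development at RT.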

Assay [7] in a line: qHTS assay to identify small molecule HDAC inhibitors - cell viability counter screen (AID 1259365). Also: nearly all actives have a fitted effect of over 50% in size. Also: potency is read from the fitted curve at half-maximal effect. Put shortly: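 Luminescence from CellTiter-Glo, developed 30min at room temperature, reports viability of wild-type HCT-116 cells treated 2hr with compounds at 37 C and 5% CO2 after overnight plating.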
Assay [8] can be described thus: qHTS assay to identify small molecule agonists of the sonic hedgehog signaling (Shh) pathway - cell viability counter screen (AID 1259366). Also: nearly all actives have a fitted effect of over 50% in size. Also: potency is read from the fitted curve at half-maximal effect. Put shortly:
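Cytotoxicity counter screen run in the same wells as the Shh reporter assay. NIH/3T3 cells carrying a Gli1 response element–driven luciferase were treated with DMSO-dissolved compounds for 24hr, and live-cell protease activity was measured with CellTiter-Fluor.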

A short description of assay [9]: qHTS assay to identify small molecule antagonists of the sonic hedgehog signaling (Shh) pathway - cell viability counter screen (AID 1259367). Also: nearly all actives have a fitted effect of over 55% in size. Also: potency is read from the fitted curve at half-maximal effect. Put shortly:
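NIH/3T3-derived Gli1-Luc reporter cells, 2,000/well, plated 4 hr before compound addition, then stimulated with conditioned medium for 24 hr at 37C. Viability measured in the same wells by CellTiter-Fluor fluorescence, reagent added at 23 hr for 1 hr.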

Assay [10] concerns the target Androgen receptor (Homo sapiens) (UniProt P10275). Briefly: qHTS assay to identify small molecule antagonists of the androgen receptor (AR) signaling pathway using the MDA cell line in the presence of 0.5 nM R1881 (AID 1259243). Also: nearly all actives have a fitted effect of over 50% in size. Also: potency is read from the fitted curve at half-maximal effect. Put shortly:
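Steps: seed MDA-kb2 cells, incubate 5 hr at 37C; pin-transfer compounds in DMSO; add R1881 to 0.5 nM final; incubate 16 hr; add ONE-Glo, wait 30 min at room temperature; read luminescence.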

Results filed as inconclusive are left out. The source holds several records for some structures; these can differ, active in one and inactive in another. The source made the active and inactive calls. Unless noted, calls follow the shape of the dose curve; as a rule, active = well fitted curve in the direction sought with a large enough effect in the repeat runs; inconclusive = weak or mixed curves; inactive = no such curve, though single readings can be large; an effect the other way counts as inactive or inconclusive.
% is scaled to controls: 0 for no effect and ±100 for the full control effect.

Estrogen receptor (Homo sapiens), sequence (P03372 whole entry, looked up): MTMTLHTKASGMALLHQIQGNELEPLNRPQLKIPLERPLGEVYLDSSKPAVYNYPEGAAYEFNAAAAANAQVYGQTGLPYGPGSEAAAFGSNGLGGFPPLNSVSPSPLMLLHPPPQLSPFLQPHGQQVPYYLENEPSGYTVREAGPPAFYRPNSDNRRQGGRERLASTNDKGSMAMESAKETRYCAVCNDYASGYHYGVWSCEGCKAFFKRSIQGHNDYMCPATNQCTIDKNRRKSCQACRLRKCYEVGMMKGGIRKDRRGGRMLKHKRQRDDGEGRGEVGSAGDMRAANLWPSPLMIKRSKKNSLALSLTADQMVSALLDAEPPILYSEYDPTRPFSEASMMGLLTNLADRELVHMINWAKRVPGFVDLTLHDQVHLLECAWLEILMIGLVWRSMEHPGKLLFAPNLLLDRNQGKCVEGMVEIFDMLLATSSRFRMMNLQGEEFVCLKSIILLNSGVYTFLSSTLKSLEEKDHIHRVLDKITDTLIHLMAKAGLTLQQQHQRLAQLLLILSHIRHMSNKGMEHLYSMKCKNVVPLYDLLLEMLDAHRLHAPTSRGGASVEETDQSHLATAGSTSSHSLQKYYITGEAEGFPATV
Androgen receptor (Homo sapiens), sequence (P10275 whole entry, looked up): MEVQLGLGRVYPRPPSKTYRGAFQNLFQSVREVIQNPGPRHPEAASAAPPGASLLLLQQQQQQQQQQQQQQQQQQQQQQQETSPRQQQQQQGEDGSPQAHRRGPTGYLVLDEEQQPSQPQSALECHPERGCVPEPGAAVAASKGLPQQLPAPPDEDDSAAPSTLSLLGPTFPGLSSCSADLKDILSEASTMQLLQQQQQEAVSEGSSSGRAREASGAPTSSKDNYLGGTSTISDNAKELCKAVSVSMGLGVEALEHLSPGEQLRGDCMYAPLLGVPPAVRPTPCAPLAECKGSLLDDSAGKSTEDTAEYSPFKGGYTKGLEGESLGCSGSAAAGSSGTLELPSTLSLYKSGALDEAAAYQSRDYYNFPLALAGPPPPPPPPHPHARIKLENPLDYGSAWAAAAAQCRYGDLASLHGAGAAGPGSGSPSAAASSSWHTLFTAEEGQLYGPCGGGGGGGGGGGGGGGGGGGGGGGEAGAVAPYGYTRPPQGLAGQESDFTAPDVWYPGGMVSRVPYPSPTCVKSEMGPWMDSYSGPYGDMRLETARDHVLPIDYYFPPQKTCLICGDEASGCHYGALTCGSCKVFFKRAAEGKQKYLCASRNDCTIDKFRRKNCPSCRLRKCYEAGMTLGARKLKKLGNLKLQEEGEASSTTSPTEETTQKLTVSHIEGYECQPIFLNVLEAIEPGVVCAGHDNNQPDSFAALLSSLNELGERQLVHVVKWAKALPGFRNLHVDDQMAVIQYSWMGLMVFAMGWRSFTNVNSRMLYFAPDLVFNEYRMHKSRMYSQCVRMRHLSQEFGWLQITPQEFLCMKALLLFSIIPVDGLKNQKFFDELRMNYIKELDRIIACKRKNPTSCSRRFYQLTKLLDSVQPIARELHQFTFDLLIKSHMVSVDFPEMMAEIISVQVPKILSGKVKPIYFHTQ

In the case of `O=[N+]([O-])c1ccc(F)c([N+](=O)[O-])c1`, the Potency result in assay [1] and in assay [7] was “inactive” throughout. For the same compound, the Potency in assay [2] is 17.4 µM (active); in assay [3] it was 30.9 µM (active); in [4], 27.6 µM (active); in [6] it was 12.3 µM (active); in assay [8], 24.6 µM (active). Besides, the compound was classed as inactive in assay [5].
Consider `ClC=C(Cl)Cl`, for which the Potency entry in assay [1], in assay [2], in assay [3], in assay [4], in [6] and in assay [7] was “inactive” in each case. For the same compound, the Potency result in [8] and in assay [9] was “inactive” in each case. Moreover, the call in assay [5] was inactive.
As for `C[C@]12CC[C@H]3[C@@H](CCC4=CC(=O)CC[C@@H]43)[C@@H]1CC[C@@H]2OC(=O)CCC1CCCCC1`, the Potency entry in [1], in assay [2], in [3], in assay [10], in assay [4] and in [7] was “inactive” in each case. In addition, the Potency entry in [8] is “inactive”.
With `S=C=NCc1ccccc1`, the Potency entry in assay [1], in assay [2], in assay [3], in assay [6], in assay [7] and in assay [9] was “inactive” throughout. The Potency in [10] was 27.6 µM (active).
On to `O=C1NCN(c2ccccc2)C12CCN(CCCOc1ccc(F)cc1)CC2`, for which the Potency result in assay [1], in assay [2], in assay [3], in assay [6], in assay [7] and in assay [9] was “inactive” throughout. For the same compound, the Potency in assay [4] was 7.5 µM (active). Besides, the compound was called inactive in assay [5].
As for `COc1cc(CC(C)N)cc2c1OCO2` (stereo not drawn), the Potency result in assay [1], in assay [2], in [3], in assay [4], in [6] and in [7] was “inactive” in each case. The Potency result in assay [8] is “inactive”. In assay [5], the compound was classed as inactive.
Turning to `NCCCNCCCN`, the Potency entry in assay [1], in [2], in assay [3], in assay [10], in assay [6] and in assay [7] was “inactive” each time. Further, the Potency entry in assay [8] and in assay [9] was “inactive” throughout.
As to `CN1C(=O)C(O)N=C(c2ccccc2)c2cc(Cl)ccc21` (stereo not drawn), the Potency entry in [1], in assay [2], in assay [3], in assay [6], in [7] and in assay [8] was “inactive” throughout. The Potency result in [9] was “inactive”. Further, the Potency in assay [4] was 56.4 µM (active). In addition, the compound was classed as inactive in [5].
Take `COP(=O)(OC)O/C(=C/Cl)c1cc(Cl)c(Cl)cc1Cl`: the Potency result in assay [1], in assay [2], in assay [3], in assay [6], in assay [7] and in [8] was “inactive” throughout. For the same compound, in assay [9], the Potency result was “inactive”. Also, the Potency was 45.7 µM (active) in assay [10] and 57.5 µM (active) in assay [4].
In the case of `Cc1cc(=O)[nH]o1`, the Potency entry in assay [1], in assay [2], in assay [3], in assay [10], in [4] and in [6] was “inactive” in each case. For the same compound, the Potency result in assay [7], in assay [8] and in assay [9] was “inactive” each time.
For the compound `CCCCCCCCCC(=O)O[C@H]1CC[C@H]2[C@@H]3CCC4=CC(=O)CC[C@@H]4[C@H]3CC[C@]12C`, the Potency result in [1], in assay [2], in assay [3], in assay [4], in assay [7] and in assay [8] was “inactive” each time. The Potency entry in assay [9] is “inactive”. Moreover, the result in assay [5] was inactive.
In the case of `CCOC(=O)COc1cc(-c2nn(C)c(OC(F)F)c2Cl)c(F)cc1Cl`, the Potency entry in assay [1], in [2], in [3], in [10], in [6] and in assay [7] was “inactive” each time. In addition, the Potency entry in assay [8] and in assay [9] was “inactive” throughout.
In the case of `Cc1ccc2ccccc2c1`, the Potency result in assay [1], in assay [2], in assay [3], in assay [10], in assay [4] and in assay [6] was “inactive” throughout. Further, the Potency entry in assay [7], in assay [8] and in assay [9] was “inactive” each time.
In the case of `O=C(CCl)c1ccc(Cl)cc1Cl`, the Potency entry in assay [1], in [2], in assay [3], in assay [4], in assay [6] and in assay [7] was “inactive” in each case. Moreover, in [9], the Potency result is “inactive”. In addition, the results for the Potency in [10] and in assay [8] were 13.3 µM (active) and 33.5 µM (active), respectively. Also, in assay [5], the result was inactive.
Turning to `Cc1ccc(N)cc1C`, the Potency result in assay [1], in assay [2], in assay [3], in [4], in [6] and in assay [7] was “inactive” each time.
As for `CCOP(=S)(OCC)Oc1nc(Cl)c(Cl)cc1Cl`, the Potency result in assay [1], in assay [2], in assay [3] and in [6] was “inactive” each time. Besides, the Potency in assay [10] was 27.4 µM (active); in [7] it was 48.7 µM (active) and inactive; in [8] it was 43.4 µM (active) and inactive; in assay [9], 68.7 µM (active) and inactive.
Consider `C=CC(=O)NCNC(=O)C=C`, for which the Potency result in [1], in assay [2], in [3], in assay [10], in assay [4] and in assay [7] was “inactive” throughout. Besides, in [9], the Potency entry is “inactive”. Also, the outcome in assay [5] was inactive.
In the case of `C=CCC1([C@H](C)CCC)C(=O)NC(=O)NC1=O`, the Potency entry in assay [1], in assay [2], in [3], in assay [4], in assay [6] and in [7] was “inactive” in each case. The Potency result in [8] is “inactive”. In assay [5], the compound was classed as inactive.
As to `C=CCOC(C)=O`, the Potency result in assay [1], in assay [2], in assay [3], in [4], in assay [6] and in assay [7] was “inactive” throughout. Also, the Potency entry in [8] is “inactive”. Moreover, the Potency in assay [10] is 26.9 µM (active).
Consider `CC[C@H]1C[C@H]2[C@@H]3CCC4=CC(=O)CC[C@@H]4[C@H]3CC[C@]2(C)[C@H]1O`, for which the Potency result in assay [1], in [2], in assay [3], in assay [4], in assay [7] and in assay [8] was “inactive” throughout. For the same compound, in assay [9], the Potency entry is “inactive”. Further, the PLD induction in assay [5] is 1.62% [at 7.66 µM] (inactive).
With `COC(C)(C)CCC[C@H](C)C/C=C/C(C)=C/C(=O)OC(C)C`, the Potency entry in assay [1], in [2], in assay [3], in [10], in assay [7] and in assay [8] was “inactive” in each case. The Potency result in [9] is “inactive”.
Take `c1ccc(C2CC2)c(OCC2=NCCN2)c1`: the Potency result in assay [1], in assay [2], in assay [3], in [4], in assay [6] and in assay [7] was “inactive” throughout. In addition, the Potency entry in assay [8] was “inactive”. Also, the outcome in assay [5] was inactive.
Turning to `CCCCCCCCCCOC(=O)c1ccccc1C(=O)OCCCCCCCCCC`, the Potency entry in assay [1], in assay [2], in assay [3], in assay [10], in assay [4] and in [6] was “inactive” in each case. The Potency result in assay [7], in [8] and in assay [9] was “inactive” in each case.
Turning to `Clc1cccc(SC2CCNCC2)n1`, the Potency entry in [1], in assay [2], in [3], in assay [4], in [6] and in [7] was “inactive” throughout. Also, the Potency result in [8] is “inactive”. Further, in assay [5], the outcome was inactive.
In the case of `Cn1sc(Cl)cc1=O`, the Potency entry in [1], in [2], in assay [3], in [4], in assay [6] and in assay [7] was “inactive” each time. For the same compound, the Potency result in [8] was “inactive”. Moreover, in [5], the call was inactive.
With `C[C@H]1CNCCc2ccc(Cl)cc21`, the Potency entry in assay [1], in assay [2], in assay [3], in assay [4], in assay [6] and in assay [7] was “inactive” throughout. The Potency entry in assay [8] and in [9] was “inactive” each time. The PLD induction in assay [5] is 0.0663% [at 7.66 µM] (inactive).
Regarding `COCC(C)N(C(=O)CCl)c1c(C)csc1C` (stereo not drawn), the Potency entry in assay [1], in [2], in assay [3], in assay [4] and in assay [7] was “inactive” in each case. In addition, the compound was called inactive in assay [5].
